Assay outcomes as filed in PubChem.
Only a selection was taken, and hits are over-represented in it overall.
IDE exosite FP: exo-site inhibitors of human insulin-degrading enzyme; P14735; purified IDE, FL-6b probe fluorescence polarization; stronger effect = lower value; z-score at 20 µM; 6.3% of 17,000 active;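 active means z-score of -3 or lower, meaning strong loss of probe binding signal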;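 further: His-tagged human IDE residues 42-1019 made in E. coli with 30 nM FL-6b probe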
Target sequence (P14735 42-1019 limits assumed): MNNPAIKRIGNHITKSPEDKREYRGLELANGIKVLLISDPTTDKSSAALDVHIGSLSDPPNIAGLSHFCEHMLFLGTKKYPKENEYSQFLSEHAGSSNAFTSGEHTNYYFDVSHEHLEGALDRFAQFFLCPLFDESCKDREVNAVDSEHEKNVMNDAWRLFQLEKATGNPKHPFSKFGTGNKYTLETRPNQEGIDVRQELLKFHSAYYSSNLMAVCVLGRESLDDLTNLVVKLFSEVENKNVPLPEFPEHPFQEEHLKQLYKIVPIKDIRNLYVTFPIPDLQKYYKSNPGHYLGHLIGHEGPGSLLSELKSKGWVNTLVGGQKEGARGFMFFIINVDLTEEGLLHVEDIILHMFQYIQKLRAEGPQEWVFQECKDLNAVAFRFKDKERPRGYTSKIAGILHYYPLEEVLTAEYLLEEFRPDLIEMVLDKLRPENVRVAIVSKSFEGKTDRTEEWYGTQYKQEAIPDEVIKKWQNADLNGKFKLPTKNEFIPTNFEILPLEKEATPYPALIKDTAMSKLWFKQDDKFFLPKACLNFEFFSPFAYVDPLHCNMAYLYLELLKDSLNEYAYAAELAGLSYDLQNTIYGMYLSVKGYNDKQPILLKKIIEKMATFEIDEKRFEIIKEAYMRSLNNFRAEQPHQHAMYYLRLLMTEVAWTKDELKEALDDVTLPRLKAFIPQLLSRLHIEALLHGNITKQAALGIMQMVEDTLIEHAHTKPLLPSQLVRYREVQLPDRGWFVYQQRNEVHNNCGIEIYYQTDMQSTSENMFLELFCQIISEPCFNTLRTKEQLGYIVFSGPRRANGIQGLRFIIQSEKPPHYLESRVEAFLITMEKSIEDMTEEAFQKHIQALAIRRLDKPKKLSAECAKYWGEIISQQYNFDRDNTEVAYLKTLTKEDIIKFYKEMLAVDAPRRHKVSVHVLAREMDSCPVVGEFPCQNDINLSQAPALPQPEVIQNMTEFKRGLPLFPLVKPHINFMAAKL
* = called active by the depositor; ! = repeats disagree.

SMILES	IDE exosite FP
OC[C@H]1[C@@H](c2ccc(-c3ccc(F)cc3)cc2)[C@H]2CN(Cc3ccncc3)CCCCN21	4
COCC(=O)N1CCCCN2[C@@H](CO)[C@H](c3ccc(C#Cc4ccc(OC)cc4)cc3)[C@@H]2C1	-3.1*
CC(C)CC#Cc1ccc([C@@H]2[C@H]3CN(C(=O)NC4CCCCC4)CC(=O)N3[C@H]2CO)cc1	0.86
O=C(c1cccc(F)c1)N1CC(=O)N2[C@H](C1)[C@@H](c1ccc(-c3ccccc3F)cc1)[C@@H]2CO	-3.9*
CO[C@@H]1CN(C)C(=O)c2ccc(NS(C)(=O)=O)cc2OC[C@@H](C)N(S(=O)(=O)CC(F)(F)F)C[C@H]1C	-0.45
O=C(Nc1ccc(C(F)(F)F)cc1)N1[C@@H]2CNC[C@H]1C2c1ccc(-c2ccccc2F)cc1 (stereo not given in full)	0.6
COc1ccccc1NC(=O)N1C[C@@H]2N[C@H](C1)C2c1ccc(/C=C/c2ccccc2)cc1 (stereo not given in full)	-0.39
COc1cccc(C(=O)Nc2ccc3c(c2)C(=O)N(C)[C@H]2CC[C@@H](CC(=O)N[C@@H](C)c4ccccc4)O[C@@H]2CO3)c1	-7*
CN1CCN(C(=O)C[C@@H]2CC[C@H]3[C@H](COc4ccc(NC(=O)c5cccs5)cc4C(=O)N3C)O2)CC1	0.27
COc1ccc2c3c([nH]c2c1)[C@H](CO)N(C(=O)Nc1ccc(F)cc1)CC31CCN(C(=O)Nc2ccc3c(c2)OCO3)CC1	0.35
O=C(Nc1ccccc1F)N1CCCCN2[C@H](CO)[C@H](c3ccc(C#Cc4cccnc4)cc3)[C@@H]2C1	-6.8*
COCC#Cc1ccc([C@H]2[C@@H](CO)N3C(=O)CN(C(=O)Nc4cc(F)ccc4F)C[C@H]23)cc1	0.33
C/C=C/c1ccc([C@H]2[C@@H](CO)N(CC3CCCC3)[C@H]2CNC(=O)NC(C)C)cc1	1.1
COc1ccc(C#Cc2ccc([C@@H]3[C@H]4CN(Cc5ccncc5)CCCCN4[C@H]3CO)cc2)cc1	4.9
COc1cccc(-c2ccc([C@H]3[C@@H](CO)N4C(=O)CN(C(=O)C5CC5)C[C@@H]34)cc2)c1	-6.5*
O=C(NC1CCCC1)N1CC(=O)N2[C@@H](CO)[C@@H](c3ccc(-c4cccnc4)cc3)[C@@H]2C1	1.3
CCCNC(=O)C[C@H]1CC[C@@H]2[C@H](COc3ccc(NC(=O)CC)cc3C(=O)N2C)O1	-0.32
COC(=O)C[C@@H]1CC[C@H]2[C@@H](COc3ccc(NC(=O)Nc4cccc(C#N)c4)cc3C(=O)N2C)O1	-0.058
O=C(c1ccccc1)N1CC(=O)N2[C@H](CO)[C@H](c3ccc(C#Cc4ccccc4)cc3)[C@H]2C1	-5.3*
CC(C)NC(=O)N1CC(=O)N2[C@H](CO)[C@@H](c3ccc(/C=C/c4ccccc4)cc3)[C@@H]2C1	-3.3*
COCC#Cc1ccc([C@H]2[C@H](CO)N3C(=O)CN(C(=O)C4CC4)C[C@@H]23)cc1	0.53
O=C(NC[C@H]1[C@H](c2ccccc2)[C@H](CO)N1Cc1cccnc1)c1ccccn1	1.2
Cc1cccc(-c2ccc([C@@H]3[C@@H](CO)N4C(=O)CN(C(=O)c5ccccc5)C[C@H]34)cc2)c1	-1.4
C/C=C/c1ccccc1[C@H]1[C@H](C#N)N(C(=O)c2cccnc2)[C@H]1CO	0.035
O=C(N[C@@H]1CC[C@@H](CCn2cc(-c3ccccc3F)nn2)O[C@H]1CO)c1ccc2c(c1)OCO2	1.6
SMILES	IDE exosite FP
O=C(NC1CCCCC1)N1C[C@@H]2N[C@H](C1)C2c1ccc(-c2ccc(F)cc2)cc1 (stereo not given in full)	2.2
COc1cccc(-c2ccc([C@H]3[C@H](CO)N4CCCCN(S(=O)(=O)c5cn(C)cn5)C[C@@H]34)cc2)c1	-0.35
CC(C)C#Cc1ccc([C@@H]2[C@@H](CO)N3C(=O)CN(C(=O)c4ccccn4)C[C@@H]23)cc1	0.71
CO[C@@H]1CC[C@@H]2CCN(C)C(=O)CCCN(C)C(=O)c3cc(C#N)ccc3OC[C@@H]1O2	-0.32
CN(C)CC#Cc1ccc([C@H]2[C@@H](CO)N3CCCCN(C(=O)CN(C)C)C[C@H]23)cc1	4
COc1ccc(-c2ccccc2[C@@H]2[C@@H](C#N)N(C(=O)C3CC3)[C@H]2CO)cc1	2.1
CS(=O)(=O)N1CC(=O)N2[C@H](CO)[C@H](c3ccc(C#Cc4cccc(F)c4)cc3)[C@@H]2C1	-9*
O=C(c1cnccn1)N1CC(=O)N2[C@H](CO)[C@@H](c3ccc(C4=CCCCC4)cc3)[C@H]2C1	0.26
CCCNC[C@H]1[C@@H](c2ccc(-c3cccc(C#N)c3)cc2)[C@@H](CO)N1C(C)=O	2
O=S(=O)(c1ccccc1)N1CCCCN2[C@H](CO)[C@@H](c3ccc(C#Cc4ccccc4)cc3)[C@H]2C1	0.73
CN(C)C(=O)c1cccc(-c2ccc([C@H]3[C@@H](C#N)N(C(=O)C4CC4)[C@@H]3CO)cc2)c1	5.5
O=C(c1ccc(F)cc1)N1CC(=O)N2[C@H](CO)[C@H](c3ccc(-c4ccccc4F)cc3)[C@H]2C1	3
C/C=C/c1ccc([C@H]2[C@@H](CO)N(C(C)=O)[C@@H]2CNC(=O)NCCC)cc1	1
COc1ccc(C#Cc2ccc([C@@H]3[C@H]4CN(C(=O)Nc5ccccc5F)CCCCN4[C@H]3CO)cc2)cc1	0.86
COc1ccc2c3c([nH]c2c1)[C@H](CO)N(C(=O)c1cccnc1)CC31CN(Cc2ccccc2)C1	1
COc1ccccc1C#Cc1ccc([C@@H]2[C@@H](CO)N3CCCCN(C(=O)C4CCC4)C[C@@H]23)cc1	-9*
O=C1[C@H](Cc2ccc(C(F)(F)F)cc2)CCn2nncc2COC[C@H]2CCCCN12	2.4
COc1cccc(-c2ccc([C@H]3[C@H](C#N)N(C(=O)Cc4ccncc4)[C@H]3CO)cc2)c1	-2.7
COC(=O)c1ccc(CN2CC(=O)N3[C@H](CO)[C@@H](c4ccc(Br)cc4)[C@H]3C2)cc1	2.8
Cc1ccc(-c2ccc([C@@H]3[C@@H](CO)N4C(=O)CN(C(=O)c5cccnc5)C[C@H]34)cc2)cc1	-0.43
CCCC#Cc1ccc([C@H]2[C@@H](CO)N3C(=O)CN(C(=O)Nc4ccc(F)cc4)C[C@H]23)cc1	4
C[C@@H]1CN([C@H](C)CO)C(=O)c2cc(-c3ccc(C#N)cc3)cnc2O[C@H]1CN(C)Cc1cccnc1	-0.4
COc1cccc(C(=O)Nc2ccc3c(c2)C(=O)N(C)[C@H]2CC[C@H](CC(=O)NCc4ccc(F)cc4)O[C@H]2CO3)c1	-0.35
COCC#Cc1ccc([C@H]2[C@@H](CO)N3CCCCN(C(=O)Nc4cc(F)ccc4F)C[C@@H]23)cc1	4.2
O=C(Nc1ccc(F)cc1)N1CC(=O)N2[C@H](CO)[C@@H](c3ccc(-c4cccc(F)c4)cc3)[C@@H]2C1	-2.2
O=C(C1CCOCC1)N1CC(=O)N2[C@H](CO)[C@@H](c3ccc(Br)cc3)[C@@H]2C1	-2.6
CCS(=O)(=O)N1[C@H](CO)[C@H](c2ccccc2)[C@@H]1CN(C)Cc1ccccn1	-0.73
Cc1ccccc1-c1ccc([C@@H]2[C@@H](CO)N3C(=O)CN(C(=O)c4ccncc4)C[C@@H]23)cc1	-3.5*
